# Assay outcomes (PubChem)
# Compounds with a hit are over-represented: about 10% of the library has one in this group of screens.
# G9a inh = G9a (human) methyltransferase inhibition; G9a H3K9 monomethylation, AlphaScreen, 2 h; Q96KQ7; AID 504332; actives 8.8% (n = 350,000); Potency, µM (highest dose often 102 µM), inactives show at the top dose activity, negative = inhibition, hits mostly inhibitors; further: on the % scale 0 is the no-effect control and ±100 the full control effect; nearly all actives have a fitted effect of over 75% in size
#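 Compounds were preincubated with 20 nM G9a for 15 min, after which biotinylated H3K9 peptide (500 nM) and SAM (20 uM) started a 2 h room-temperature reaction. Monomethylated product was quantified by antibody-based AlphaScreen chemiluminescence.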
# GLS inh = glutaminase GLS (human) inhibition; O94925; GLS enzymatic activity, qHTS titration; Potency, µM (doses to about 45.5 µM), inactives show at the top dose activity change, negative = inhibition, actives largely listed as inhibitors; actives 0.21% (n = 410,000); further: on the % scale 0 is the no-effect control and ±100 the full control effect
#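 hKGA; 45 mM KH2PO4 pH 8.2 + 0.02% Tween-20; cpd via pin tool; 1 mM Gln soln; GluOx/HRP/Amplex Red; RT 30 min; fluor. t0 & final.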
# BAZ2B inh = BAZ2B (human) inhibition. AlphaScreen BAZ2B-H3K14Ac peptide displacement. Q9UIF8. Potency, µM (series often up to 114 µM), for inactives: top-dose activity change, negative = inhibition, hits mostly inhibitors. actives 4.4% (n = 360,000). AID 504333; further: on the % scale 0 is the no-effect control and ±100 the full control effect; nearly all actives have a fitted effect of over 60% in size
# Target sequence (Q9UIF8 whole entry, looked up): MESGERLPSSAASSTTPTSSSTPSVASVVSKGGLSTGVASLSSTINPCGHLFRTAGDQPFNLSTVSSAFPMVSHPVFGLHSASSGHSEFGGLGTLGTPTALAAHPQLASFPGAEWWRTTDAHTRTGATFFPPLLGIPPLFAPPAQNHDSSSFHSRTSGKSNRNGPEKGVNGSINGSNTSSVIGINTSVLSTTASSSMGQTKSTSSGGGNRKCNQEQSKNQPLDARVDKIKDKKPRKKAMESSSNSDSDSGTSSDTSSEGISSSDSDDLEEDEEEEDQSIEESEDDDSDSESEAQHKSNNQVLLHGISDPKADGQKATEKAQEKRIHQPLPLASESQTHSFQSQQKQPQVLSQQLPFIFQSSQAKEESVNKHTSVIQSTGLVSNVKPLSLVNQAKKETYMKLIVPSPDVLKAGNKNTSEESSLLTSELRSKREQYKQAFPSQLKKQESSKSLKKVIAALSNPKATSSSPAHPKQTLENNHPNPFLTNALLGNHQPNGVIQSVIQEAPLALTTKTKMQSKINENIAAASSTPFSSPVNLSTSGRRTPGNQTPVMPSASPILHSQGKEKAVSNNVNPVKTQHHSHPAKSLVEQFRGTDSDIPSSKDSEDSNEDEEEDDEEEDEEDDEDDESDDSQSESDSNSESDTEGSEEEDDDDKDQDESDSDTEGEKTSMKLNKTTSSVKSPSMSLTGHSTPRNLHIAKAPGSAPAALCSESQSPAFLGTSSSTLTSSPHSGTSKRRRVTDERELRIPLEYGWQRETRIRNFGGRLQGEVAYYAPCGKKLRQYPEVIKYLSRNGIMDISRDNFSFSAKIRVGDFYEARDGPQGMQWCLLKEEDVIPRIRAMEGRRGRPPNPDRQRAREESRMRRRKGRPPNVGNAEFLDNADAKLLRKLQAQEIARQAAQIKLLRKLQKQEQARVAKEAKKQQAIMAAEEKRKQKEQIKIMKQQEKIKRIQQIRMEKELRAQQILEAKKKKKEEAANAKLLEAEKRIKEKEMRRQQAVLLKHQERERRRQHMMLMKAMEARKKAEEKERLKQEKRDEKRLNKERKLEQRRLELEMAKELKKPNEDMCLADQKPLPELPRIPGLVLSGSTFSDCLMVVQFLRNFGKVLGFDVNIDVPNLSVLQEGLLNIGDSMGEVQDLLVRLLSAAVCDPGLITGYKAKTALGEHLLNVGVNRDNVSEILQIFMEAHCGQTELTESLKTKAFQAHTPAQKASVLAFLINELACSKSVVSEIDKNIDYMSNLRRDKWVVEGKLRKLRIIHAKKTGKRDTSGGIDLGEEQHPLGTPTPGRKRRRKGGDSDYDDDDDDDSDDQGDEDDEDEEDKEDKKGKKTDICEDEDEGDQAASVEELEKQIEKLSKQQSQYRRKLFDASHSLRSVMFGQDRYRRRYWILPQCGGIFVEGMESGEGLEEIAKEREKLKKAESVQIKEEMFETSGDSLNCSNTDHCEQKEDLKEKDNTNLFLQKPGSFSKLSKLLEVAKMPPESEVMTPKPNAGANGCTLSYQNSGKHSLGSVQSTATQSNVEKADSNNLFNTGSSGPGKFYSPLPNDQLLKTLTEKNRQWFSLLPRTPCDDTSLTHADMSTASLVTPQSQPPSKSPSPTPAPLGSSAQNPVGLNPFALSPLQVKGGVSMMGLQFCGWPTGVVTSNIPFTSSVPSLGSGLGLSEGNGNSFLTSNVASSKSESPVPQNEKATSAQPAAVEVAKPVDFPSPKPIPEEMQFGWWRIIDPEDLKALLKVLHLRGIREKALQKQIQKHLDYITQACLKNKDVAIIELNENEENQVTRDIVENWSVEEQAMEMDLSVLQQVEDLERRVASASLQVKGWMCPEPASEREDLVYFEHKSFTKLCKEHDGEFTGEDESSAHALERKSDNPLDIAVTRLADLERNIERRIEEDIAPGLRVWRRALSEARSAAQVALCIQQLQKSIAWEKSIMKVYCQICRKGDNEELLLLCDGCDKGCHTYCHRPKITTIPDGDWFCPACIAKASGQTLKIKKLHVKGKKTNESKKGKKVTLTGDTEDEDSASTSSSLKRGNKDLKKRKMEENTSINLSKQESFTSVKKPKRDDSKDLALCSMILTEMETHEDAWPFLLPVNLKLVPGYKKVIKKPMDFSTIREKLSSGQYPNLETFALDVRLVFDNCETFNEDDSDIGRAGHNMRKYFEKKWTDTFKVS
#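 Multi-concentration screen (max 110 uM) measuring displacement of acetylated histone H3 peptide from BAZ2B by AlphaScreen, using 50 nM protein, 50 nM peptide and 10 ug/mL streptavidin donor plus Ni-chelate acceptor beads.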
# HP1b chromo inh = inhibitors of HP1-beta chromodomain binding to methylated histone tails; P83916; AlphaScreen HP1-beta / biotin-H3K9me3 peptide binding; Potency, µM (top dose mostly 114 µM), inactives show at the highest dose activity change, negative = inhibition, most hits filed as inhibitors; actives 0.56% (n = 390,000); further: nearly all actives have a fitted effect of over 70% in size
#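 Compound inhibition of the preformed complex between 50 nM HP1-beta and 50 nM biotinylated H3K9me3 peptide was read by AlphaScreen. Buffer was PBS pH 7.4 with 0.01% Tween-20. Incubations ran 30 min at room temperature, with 10 ug/mL donor/acceptor beads.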
# JMJD2A Tudor = inhibitors of human JMJD2A Tudor domain. O75164. AlphaScreen JMJD2A-Tudor / H3K4me3 peptide binding. Potency, µM (doses to about 114 µM), inactives show at the top dose activity change, negative = inhibition, most hits filed as inhibitors. actives 4.4% (n = 390,000); further: on the % scale 0 is the no-effect control and ±100 the full control effect; nearly all actives have a fitted effect of over 50% in size
# * hit, by the source's call; u = inconclusive; x = no result shown; [ ] = remark or other dose. The call rests on the fitted dose curve; in most records, active means well fitted curve in the direction sought with a large enough effect; inconclusive means small, poorly fitted or top-dose-only effect, or another doubt; inactive means no such curve, though single readings can be large; an effect the other way counts as inactive or inconclusive. Potency means the concentration at half of the fitted maximal effect.
SMILES,G9a inh,GLS inh,BAZ2B inh,HP1b chromo inh,JMJD2A Tudor
O=C(CCCn1c(=S)[nH]c2ccc(Br)cc2c1=O)NCC1CCCO1 (stereo unspecified),39.8µM*,6.4%,-32.5%,56.6%,-21.8%
CC(C)Oc1cccc(-c2cc(C(=O)NC(=S)N(C)c3ccccc3C(=O)O)c3ccccc3n2)c1,22.4µM*,21.6%,-37.3%,u,-27.3%
COc1ccccc1NC(=O)c1ccc(N2CC3CC(C2)c2cccc(=O)n2C3)c(NC(=O)c2ccncc2)c1 (stereo unspecified),15.8µM*,13.7%,-13.8%[57.1 µM],29.7%,-11.7%
Cc1ccc(-n2ncc3c(NCc4ccco4)ncnc32)cc1C,u,7.6%,-11.9%,26.3%,-0.7%
Cc1cc(O)c(C(C)C)cc1NC(=O)Nc1cc(Cl)ccc1Cl,x,2.2%,x,u,44.7µM*
CCc1ccc(NS(=O)(=O)c2cccc3nonc23)cc1,44.7µM*,6.9%,u,-11.8%,-26.3%[11.4 µM]
Cc1ccccc1Nc1c(-c2ccc(Cl)s2)nc2c(C)cccn12,-56.7%[59 µM],-7.3%,u,u,u
CC(=O)CSc1nnc(-c2ccc(S(=O)(=O)N3CCCC3)cc2)n1C,u,-0.8%,4.0%,31.0%,-12.4%
Cc1ccc2cc3c(N)c(C(=O)N4CCOCC4)sc3nc2c1,28.2µM*,-7.8%,2.2%,41.0%,-21.4%
O=C(O)c1ccc2c(ccc3nn(-c4ccc(/C=C/c5ccc(-n6nc7ccc8cc(C(=O)O)ccc8c7n6)cc5[S+](=O)([O-])[O-])c([S+](=O)([O-])[O-])c4)nc32)c1,x,x,x,u,17.8µM*
O=C(CSc1nc2ccccc2o1)N/N=C/c1ccc(O)c(O)c1,u,u,44.7µM*,u,15.8µM*
CC(C)C1Nc2ccc(C(=O)NC3CCCCC3)cc2NC1=O (stereo unspecified),-5.7%,-8.4%,-10.6%,40.0%,0.4%
COCCOC(=O)C1=C(C)NC(C)=C(C(=O)OC/C=C/c2ccccc2)C1c1cccc([N+](=O)[O-])c1 (stereo unspecified),-2.2%[59 µM],-6.1%,x,x,x
COc1ccc(/C=N\N2CCN(Cc3ccccc3Cl)CC2)cc1,12.6µM*,13.1%,u,-13.5%,u
COc1ccc(N2CCN(S(=O)(=O)c3cn(C)c(=O)n(C)c3=O)CC2)cc1,x,32.6%,-13.1%,24.1%,-14.0%
O=C(CCc1nnc(CCCCc2ccccc2)o1)NCc1cccc(F)c1,28.6%,-0.3%,-4.2%,46.6%,-13.2%
O=C(N/N=C/c1ccc(Cl)cc1Cl)Nc1ccccc1,29.1%[0.501 µM],-7.3%,-18.7%,8.8%,-15.6%
CCN(CC)S(=O)(=O)c1ccc(O)c(NC(=O)c2cc(-c3cc(OC)c(OC)c(OC)c3)nc3ccccc23)c1,7.94µM*,-8.2%,-21.3%,-36.2%,u
CC1CCc2c(C(=O)NCC3CCCO3)csc2C1 (stereo unspecified),89.1µM*,-3.6%,4.4%,32.0%,-11.6%
COc1ccc(/C=C/c2nc(-c3ccccc3O)n[nH]2)cc1OC,9.9%[59 µM],2.1%,-35.3%,16.9%,-28.1%
CCOc1cccc(C(=O)Nc2ccc3ccccc3c2)c1,-11.3%,-1.1%,4.0%,41.6%,4.1%
CCCn1c(N)c(C(=O)CSc2nnc(-c3c[nH]c4ccccc34)n2C2CC2)c(=O)[nH]c1=O,x,-3.8%,x,28.5%,-5.5%
